For 36 targets, log2 fold change results are on record in the supplement of paper PMC10849652.

About 8,800 targets were measured; listed, in parts, are those with a hit and a random draw of the rest. About 0.5% of all pairs of compound and target were hits. Unmarked numbers belong to inactive results.

Sequence of UniProt P83369 (P83369 whole entry, looked up): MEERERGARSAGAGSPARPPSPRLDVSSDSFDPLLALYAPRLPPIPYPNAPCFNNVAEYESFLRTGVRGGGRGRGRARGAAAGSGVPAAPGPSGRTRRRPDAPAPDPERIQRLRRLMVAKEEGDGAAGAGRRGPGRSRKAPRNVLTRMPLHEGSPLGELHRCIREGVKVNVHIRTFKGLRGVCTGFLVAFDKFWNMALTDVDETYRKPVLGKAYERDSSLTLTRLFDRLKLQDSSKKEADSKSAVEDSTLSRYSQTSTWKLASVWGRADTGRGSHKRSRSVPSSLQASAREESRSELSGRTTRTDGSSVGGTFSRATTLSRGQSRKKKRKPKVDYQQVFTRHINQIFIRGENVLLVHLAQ
Sequence of UniProt Q08380 (Q08380 whole entry, looked up): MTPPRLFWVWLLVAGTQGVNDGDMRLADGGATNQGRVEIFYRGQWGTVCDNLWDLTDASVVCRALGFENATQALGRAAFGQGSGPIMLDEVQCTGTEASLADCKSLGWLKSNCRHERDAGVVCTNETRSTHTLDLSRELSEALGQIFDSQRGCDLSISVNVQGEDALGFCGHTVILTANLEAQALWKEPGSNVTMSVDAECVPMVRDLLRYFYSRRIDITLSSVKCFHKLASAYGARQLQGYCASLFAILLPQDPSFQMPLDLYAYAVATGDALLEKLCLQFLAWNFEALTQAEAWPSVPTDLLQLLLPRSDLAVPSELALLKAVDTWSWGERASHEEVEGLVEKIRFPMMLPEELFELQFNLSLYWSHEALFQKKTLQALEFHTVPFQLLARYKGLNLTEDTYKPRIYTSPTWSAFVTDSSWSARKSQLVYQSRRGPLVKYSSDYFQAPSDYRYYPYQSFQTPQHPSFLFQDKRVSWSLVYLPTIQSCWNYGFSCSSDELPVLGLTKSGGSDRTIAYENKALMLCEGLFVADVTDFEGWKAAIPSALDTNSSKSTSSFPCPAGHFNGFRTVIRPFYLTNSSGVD
Sequence of UniProt Q13164 (Q13164 whole entry, looked up): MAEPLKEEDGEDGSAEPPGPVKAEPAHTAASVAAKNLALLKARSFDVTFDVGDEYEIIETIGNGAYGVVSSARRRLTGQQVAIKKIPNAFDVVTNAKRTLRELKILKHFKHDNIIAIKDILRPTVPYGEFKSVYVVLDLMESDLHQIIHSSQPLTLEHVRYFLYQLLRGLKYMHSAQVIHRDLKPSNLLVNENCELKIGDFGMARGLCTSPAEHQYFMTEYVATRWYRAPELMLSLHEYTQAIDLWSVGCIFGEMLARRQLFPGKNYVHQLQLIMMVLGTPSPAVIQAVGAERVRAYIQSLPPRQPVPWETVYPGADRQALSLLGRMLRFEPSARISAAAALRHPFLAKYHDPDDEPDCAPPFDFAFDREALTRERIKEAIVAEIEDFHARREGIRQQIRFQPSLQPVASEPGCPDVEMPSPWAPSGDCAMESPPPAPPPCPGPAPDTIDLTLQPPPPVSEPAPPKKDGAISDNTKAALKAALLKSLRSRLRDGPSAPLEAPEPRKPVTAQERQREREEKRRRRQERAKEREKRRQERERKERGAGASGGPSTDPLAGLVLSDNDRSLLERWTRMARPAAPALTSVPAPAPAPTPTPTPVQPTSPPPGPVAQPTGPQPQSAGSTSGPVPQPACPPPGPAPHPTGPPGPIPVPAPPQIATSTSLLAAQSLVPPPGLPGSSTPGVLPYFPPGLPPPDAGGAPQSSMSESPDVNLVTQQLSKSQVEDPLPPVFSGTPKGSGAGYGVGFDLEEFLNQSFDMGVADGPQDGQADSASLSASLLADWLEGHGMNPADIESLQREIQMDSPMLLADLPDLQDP
Sequence of UniProt O15243 (O15243 whole entry, looked up): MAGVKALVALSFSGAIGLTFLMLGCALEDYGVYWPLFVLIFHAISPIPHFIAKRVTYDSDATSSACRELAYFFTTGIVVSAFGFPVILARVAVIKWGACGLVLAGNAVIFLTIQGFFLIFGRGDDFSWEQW
Sequence of UniProt Q6ZRQ5 (Q6ZRQ5 whole entry, looked up): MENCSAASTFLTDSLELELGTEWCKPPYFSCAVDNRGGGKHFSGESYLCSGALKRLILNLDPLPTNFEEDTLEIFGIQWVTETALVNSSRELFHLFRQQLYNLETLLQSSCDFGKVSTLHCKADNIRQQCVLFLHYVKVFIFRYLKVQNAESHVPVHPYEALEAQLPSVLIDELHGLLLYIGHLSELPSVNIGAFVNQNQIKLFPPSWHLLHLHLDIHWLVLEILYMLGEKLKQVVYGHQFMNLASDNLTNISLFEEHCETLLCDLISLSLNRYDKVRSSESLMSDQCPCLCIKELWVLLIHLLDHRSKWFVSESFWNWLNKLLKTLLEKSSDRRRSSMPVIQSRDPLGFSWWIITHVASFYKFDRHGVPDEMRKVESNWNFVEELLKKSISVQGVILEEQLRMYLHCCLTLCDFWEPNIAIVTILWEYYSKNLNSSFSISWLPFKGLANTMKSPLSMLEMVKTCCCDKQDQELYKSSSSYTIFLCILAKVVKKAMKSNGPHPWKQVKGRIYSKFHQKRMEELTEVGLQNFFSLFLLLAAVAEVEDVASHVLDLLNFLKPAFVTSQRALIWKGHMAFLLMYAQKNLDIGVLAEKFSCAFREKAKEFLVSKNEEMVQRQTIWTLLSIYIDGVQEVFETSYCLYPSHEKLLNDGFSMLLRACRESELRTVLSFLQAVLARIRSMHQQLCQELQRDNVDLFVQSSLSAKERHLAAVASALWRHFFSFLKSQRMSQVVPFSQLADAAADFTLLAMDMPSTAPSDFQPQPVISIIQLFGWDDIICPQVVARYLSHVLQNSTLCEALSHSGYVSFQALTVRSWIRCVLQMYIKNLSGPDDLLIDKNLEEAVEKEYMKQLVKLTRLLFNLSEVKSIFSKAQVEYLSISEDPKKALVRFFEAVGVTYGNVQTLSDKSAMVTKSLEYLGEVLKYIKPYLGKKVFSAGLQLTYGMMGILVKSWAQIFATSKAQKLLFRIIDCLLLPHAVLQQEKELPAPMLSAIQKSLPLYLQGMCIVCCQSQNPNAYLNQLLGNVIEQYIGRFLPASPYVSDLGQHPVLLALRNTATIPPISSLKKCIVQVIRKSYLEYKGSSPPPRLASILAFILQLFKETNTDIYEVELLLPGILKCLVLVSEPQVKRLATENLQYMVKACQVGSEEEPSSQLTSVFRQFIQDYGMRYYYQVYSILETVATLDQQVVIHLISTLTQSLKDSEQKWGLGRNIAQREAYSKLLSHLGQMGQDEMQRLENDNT
Sequence of UniProt O60337 (O60337 whole entry, looked up): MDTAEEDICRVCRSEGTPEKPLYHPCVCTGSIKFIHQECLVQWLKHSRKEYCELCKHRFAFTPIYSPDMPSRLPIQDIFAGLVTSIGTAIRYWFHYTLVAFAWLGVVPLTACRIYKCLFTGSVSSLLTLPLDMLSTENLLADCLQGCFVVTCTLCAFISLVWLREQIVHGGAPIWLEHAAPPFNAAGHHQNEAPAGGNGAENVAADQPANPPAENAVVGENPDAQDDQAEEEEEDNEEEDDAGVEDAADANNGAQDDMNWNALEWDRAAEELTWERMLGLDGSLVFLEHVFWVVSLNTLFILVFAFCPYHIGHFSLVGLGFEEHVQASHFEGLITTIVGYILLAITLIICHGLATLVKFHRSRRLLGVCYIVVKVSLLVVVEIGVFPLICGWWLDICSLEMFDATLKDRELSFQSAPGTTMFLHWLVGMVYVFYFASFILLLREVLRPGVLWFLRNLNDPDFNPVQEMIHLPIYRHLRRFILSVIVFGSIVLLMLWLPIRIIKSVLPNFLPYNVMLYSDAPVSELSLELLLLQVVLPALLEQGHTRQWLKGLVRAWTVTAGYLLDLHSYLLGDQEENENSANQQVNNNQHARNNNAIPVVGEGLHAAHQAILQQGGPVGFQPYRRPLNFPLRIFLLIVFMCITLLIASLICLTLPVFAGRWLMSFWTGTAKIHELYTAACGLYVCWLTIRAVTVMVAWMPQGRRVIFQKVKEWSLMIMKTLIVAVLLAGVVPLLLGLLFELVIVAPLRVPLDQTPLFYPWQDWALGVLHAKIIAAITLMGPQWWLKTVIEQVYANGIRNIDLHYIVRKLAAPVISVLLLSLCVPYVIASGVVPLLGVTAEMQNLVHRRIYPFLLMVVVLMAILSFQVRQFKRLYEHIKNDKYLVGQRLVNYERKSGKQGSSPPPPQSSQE
Sequence of UniProt P53667 (P53667 whole entry, looked up): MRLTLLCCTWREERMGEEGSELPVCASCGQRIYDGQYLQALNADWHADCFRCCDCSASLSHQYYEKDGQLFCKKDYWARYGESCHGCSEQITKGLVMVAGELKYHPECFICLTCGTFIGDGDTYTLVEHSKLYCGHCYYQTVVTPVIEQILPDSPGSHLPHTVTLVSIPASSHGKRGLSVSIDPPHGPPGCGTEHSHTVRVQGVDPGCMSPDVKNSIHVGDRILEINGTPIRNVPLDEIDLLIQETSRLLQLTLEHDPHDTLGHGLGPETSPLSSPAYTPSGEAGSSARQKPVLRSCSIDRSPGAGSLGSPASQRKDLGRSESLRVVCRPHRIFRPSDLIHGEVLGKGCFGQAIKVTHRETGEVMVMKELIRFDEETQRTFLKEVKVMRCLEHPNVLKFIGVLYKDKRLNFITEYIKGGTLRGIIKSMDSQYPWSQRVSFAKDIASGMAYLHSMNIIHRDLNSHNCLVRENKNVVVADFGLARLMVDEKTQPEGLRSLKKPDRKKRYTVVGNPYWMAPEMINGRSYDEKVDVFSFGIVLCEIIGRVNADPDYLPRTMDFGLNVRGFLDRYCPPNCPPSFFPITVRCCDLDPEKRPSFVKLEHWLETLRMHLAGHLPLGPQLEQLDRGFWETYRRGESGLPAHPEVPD
Sequence of UniProt Q16553 (Q16553 whole entry, looked up): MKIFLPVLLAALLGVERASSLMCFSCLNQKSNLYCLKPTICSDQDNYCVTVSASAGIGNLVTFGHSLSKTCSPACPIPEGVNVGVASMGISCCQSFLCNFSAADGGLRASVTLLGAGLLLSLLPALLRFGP
Sequence of UniProt Q9H204 (Q9H204 whole entry, looked up): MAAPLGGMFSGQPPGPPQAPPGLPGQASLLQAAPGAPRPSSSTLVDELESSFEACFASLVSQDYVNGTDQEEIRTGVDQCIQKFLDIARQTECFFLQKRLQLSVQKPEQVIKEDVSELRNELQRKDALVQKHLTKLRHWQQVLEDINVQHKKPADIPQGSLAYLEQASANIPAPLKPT

Compound in the first assay: Cc1cc(Nc2cc(CN3CCOCC3)c3nc(C)c(Cc4ccc(Cl)cc4F)n3n2)n[nH]1 [gandotinib]
The experiment in a line: log2 fold change, soluble protein after heating vs DMSO (PISA); higher = thermal stabilisation; K562 lysate, 10 uM; active = over 0.2 and 3.5 SD of the protein, either way, in both replicates (recomputed). In a few lines: (§1)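 Log-two fold change in thermal stability relative to solvent controls is reported from duplicates. For each sample, crude K562 extract from dounce-homogenised pellets in PBS pH 7.4 with 1 mM MgCl2, at 1 mg/mL protein, was treated with 10 μM compound for 30 min. Aliquots heated for 3 min across 48°C-58°C were pooled, brought to 0.5% NP-40 at 4°C and cleared at 21,000xg for 90 min. The supernatant was quantified by TMTpro 16plex LC-MS/MS with channel sums equalised.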
In the case of LGALS3BP (UniProt Q08380), the log2 fold change is 0.197.
Same read-out and setting: as for MRPL22 (UniProt Q9NWU5), the figure is -0.018; as for LEPROT (UniProt O15243), 0.054.
Take KIF2A isoform 2 (UniProt O00139): the log2 fold change was -0.059.
On to KIFC3 isoform 6 (UniProt Q9BVG8), for which the log2 fold change is 0.111.
With MAPK12 (UniProt P53778), the log2 fold change was -0.15.
On the same count and under the same terms, as for LSM11 (UniProt P83369), the figure is 0.039.
Consider MRC2 (UniProt Q9UBG0), for which the log2 fold change is 0.075.
Regarding MARCHF6 (UniProt O60337), the log2 fold change is -0.028.
Turning to LRRC9 (UniProt Q6ZRR7), the log2 fold change was -0.488.
Still for that read-out and setting: the same measure for MCUB (UniProt Q9NWR8): -0.347; for MMS22L (UniProt Q6ZRQ5): -0.169.
On the same count and under the same terms, the same measure for LIMK1 (UniProt P53667): -0.03; for MEGF8 (UniProt Q7Z7M0): -0.101.
Still for that read-out and setting: the same measure for LY6E (UniProt Q16553): 0.412; for MAP4K4 isoform 3 (UniProt O95819): -0.088.
For the target MED28 (UniProt Q9H204), the log2 fold change is 0.394 (active).
The same measure, in the same setting: the same measure for MME (UniProt P08473): -0.002.
On the same count and under the same terms, the same measure for LRRC7 (UniProt Q96NW7): -0.07; for MAPK7 (UniProt Q13164): 0.161; for METTL21A (UniProt Q8WXB1): 0.038.

Compound in the next assay: Cc1cc(Nc2cc(N3CCN(C)CC3)nc(Sc3ccc(NC(=O)C4CC4)cc3)n2)n[nH]1 [tozasertib]
The assay is described as above. The method in brief: as §1
As for LGALS3BP (UniProt Q08380), the log2 fold change was 0.115.
Take MAPKAP1 (UniProt Q9BPZ7): the log2 fold change is 0.113.
Regarding LEPROT (UniProt O15243), the log2 fold change is -0.116.
On to KRIT1 (UniProt O00522), for which the log2 fold change was -0.043.
KLC1 isoform 10 (UniProt Q07866): the log2 fold change is 0.016.
Take LRP1 (UniProt Q07954): the log2 fold change was 0.239.
Take KMT2B (UniProt Q9UMN6): the log2 fold change was 0.073.
Regarding KIFC3 isoform 6 (UniProt Q9BVG8), the log2 fold change is -0.111.
On the same count and under the same terms, the same measure for MAPK12 (UniProt P53778): 0.248; for LSM11 (UniProt P83369): 0.011.
As for MRC2 (UniProt Q9UBG0), the log2 fold change was 0.063.
Turning to MARCHF6 (UniProt O60337), the log2 fold change is 0.004.
Consider KIF18B (UniProt Q86Y91), for which the log2 fold change is -0.161.
For LRRC9 (UniProt Q6ZRR7), the log2 fold change is 0.053.
MMS22L (UniProt Q6ZRQ5): the log2 fold change was 0.087.
For LIMK1 (UniProt P53667), the log2 fold change is 0.096.
For MCMBP isoform 2 (UniProt Q9BTE3), the log2 fold change was 0.013.
Still for that read-out and setting: the same measure for MAP4K4 isoform 6 (UniProt O95819): 0.102.
The same measure, in the same setting: as for KRAS isoform 2 (UniProt P01116), the figure is -0.043; as for MEGF8 (UniProt Q7Z7M0), 0.02.
The same measure, in the same setting: the same measure for LY6E (UniProt Q16553): 0.079; for MAP4 isoform 5 (UniProt P27816): 0.008.
Take MAP4K4 isoform 3 (UniProt O95819): the log2 fold change was 0.014.
For MINDY1 isoform 3 (UniProt Q8N5J2), the log2 fold change was -0.036.
For the target LRRC7 (UniProt Q96NW7), the log2 fold change is -0.018.
As for MAPK7 (UniProt Q13164), the log2 fold change was -0.029.
With MAP3K6 (UniProt O95382), the log2 fold change was -0.061.

Compound in the next assay: Cc1ccc(-n2nc(C(C)(C)C)cc2NC(=O)Nc2ccc(OCCN3CCOCC3)c3ccccc23)cc1 [doramapimod]
The assay is described as above. In a few lines:
as §1
Consider LGALS3BP (UniProt Q08380), for which the log2 fold change is -0.087.
With MRPL22 (UniProt Q9NWU5), the log2 fold change is 0.016.
On the same count and under the same terms, the same measure for MAPKAP1 (UniProt Q9BPZ7): -0.029; for LEPROT (UniProt O15243): 0.
As to KRIT1 (UniProt O00522), the log2 fold change is 0.016.
On the same count and under the same terms, the same measure for LRP1 (UniProt Q07954): 0.022.
On the same count and under the same terms, the same measure for KMT2B (UniProt Q9UMN6): -0.033.
On the same count and under the same terms, as for KLHL12 isoform 2 (UniProt Q53G59), the figure is 0.003; as for MAP3K4 isoform 2 (UniProt Q9Y6R4), -0.007.
For the target KIFC3 isoform 6 (UniProt Q9BVG8), the log2 fold change was -0.034.
Still for that read-out and setting: as for LSM11 (UniProt P83369), the figure is 0.123.
For the target MRC2 (UniProt Q9UBG0), the log2 fold change is 0.035.
Take MARCHF6 (UniProt O60337): the log2 fold change was 0.003.
KIF18B (UniProt Q86Y91): the log2 fold change was 0.077.
For the target LRRC9 (UniProt Q6ZRR7), the log2 fold change is 0.074.
Same read-out and setting: as for MCUB (UniProt Q9NWR8), the figure is 0.05; as for MMS22L (UniProt Q6ZRQ5), -0.018.
Same read-out and setting: the same measure for LIMK1 (UniProt P53667): -0.009.
MCMBP isoform 2 (UniProt Q9BTE3): the log2 fold change was -0.092.
Same read-out and setting: the same measure for KRAS isoform 2 (UniProt P01116): -0.062; for MEGF8 (UniProt Q7Z7M0): -0.028; for MAP4 isoform 5 (UniProt P27816): -0.061.
The same measure, in the same setting: the same measure for LRRIQ1 (UniProt Q96JM4): -0.073.
Same read-out and setting: the same measure for MAP4K4 isoform 3 (UniProt O95819): 0.087.
Consider MINDY1 isoform 3 (UniProt Q8N5J2), for which the log2 fold change is 0.051.
Same read-out and setting: as for MED28 (UniProt Q9H204), the figure is -0.012.
For the target MME (UniProt P08473), the log2 fold change is 0.002.
The same measure, in the same setting: as for LRRC7 (UniProt Q96NW7), the figure is 0.001; as for MAPK7 (UniProt Q13164), 0.01; as for METTL21A (UniProt Q8WXB1), -0.081.
